High-throughput results: PubChem BioAssay, The Scripps Research Institute Molecular Screening Center
GPR151 activ – human GPR151 activation. Q8TDV0. PathHunter beta-arrestin GPR151 cells, luminescence. 650,000 tested, 1% active. activation, % at 11.2 µM; in the data active = activation above about 4.9%;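 note: 0% = median of compound wells and 100% = cells with positive control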
Target sequence (Q8TDV0 whole entry, looked up): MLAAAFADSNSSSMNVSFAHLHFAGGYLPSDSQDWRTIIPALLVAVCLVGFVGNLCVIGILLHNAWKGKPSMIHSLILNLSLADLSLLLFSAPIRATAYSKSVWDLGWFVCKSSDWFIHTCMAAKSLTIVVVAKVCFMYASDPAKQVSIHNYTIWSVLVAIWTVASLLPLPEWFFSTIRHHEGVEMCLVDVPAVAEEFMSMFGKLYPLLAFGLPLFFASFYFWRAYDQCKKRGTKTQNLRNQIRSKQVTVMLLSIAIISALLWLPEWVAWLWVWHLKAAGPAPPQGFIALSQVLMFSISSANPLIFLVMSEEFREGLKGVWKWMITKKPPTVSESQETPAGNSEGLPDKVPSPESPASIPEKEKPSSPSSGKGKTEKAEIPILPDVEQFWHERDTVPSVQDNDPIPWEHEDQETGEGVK
FBW7 activator – human FBW7 E3 ligase activation, primary screen; AID 1259310; AlphaScreen FBW7–phospho-cyclin E peptide binding, activator screen; 650,000 tested, 0.13% active; normalized activity (activation), % at 26.1 µM; in the data active = normalized activity above about 1.9%;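 note: purified mutant Fbw7 with reduced substrate affinity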
TEAD-YAP block – TEAD-YAP interaction inhibition. 640,000 tested, 1.4% active. inhibition, % at 9.12 µM. HEK-TIYL cells, TEAD-Gal4/YAP UAS-luciferase luminescence; in the data active = inhibition above about 32%;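 note: 0% = median of test compound wells and 100% = reference inhibitor wells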
MITF inh – blocks human microphthalmia-associated transcription factor | O75030 | AlphaScreen MITF homodimerization, bead proximity signal | inhibition, % at 2.6 µM | 650,000 tested, 0.91% active; in the data active = inhibition above about 50%;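 note: 0% = vehicle wells with protein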
An asterisk follows results filed as active. Sampled rows, rich in hits. Any-hit rate of the full collection: about 3.5%.

Screening c1cncc(-c2ccc(NCCN3CCOCC3)nc2)c1 returned GPR151 activ 1, FBW7 activator 0, TEAD-YAP block -2 and MITF inh 8.
`COc1ccc(OC)c(-n2c(C)cc(/C=C3/C(=N)N4OC(C)=CC4=NC3=O)c2C)c1` gave GPR151 activ 0, FBW7 activator 0, TEAD-YAP block 48* and MITF inh 13.
`O=C(NC1CCN(Cc2ccccc2)CC1)c1cccc(Cl)n1` gave GPR151 activ -3, FBW7 activator 0, TEAD-YAP block 3 and MITF inh -3.
`C=CCSC(=C(C#N)C#N)c1cc2c([nH]1)CCCC2` gave GPR151 activ -1, FBW7 activator 0, TEAD-YAP block 51* and MITF inh 10.
COc1cccc(C(=O)Nc2cccc(OC(=O)c3ccc(C)c(S(=O)(=O)N4CCOCC4)c3)c2)c1 was read as GPR151 activ 0, FBW7 activator 0, TEAD-YAP block 36* and MITF inh 12.
Screening N#CC1=C(N)Oc2n[nH]c(-c3cccs3)c2C12C(=O)Nc1ccccc12 (stereo not drawn) returned GPR151 activ -1, FBW7 activator 0, TEAD-YAP block -1 and MITF inh -7.
Screening COc1cc(Nc2ccn3ncc(-c4ccccc4Cl)c3n2)cc(OC)c1OC returned GPR151 activ 0, FBW7 activator 2, TEAD-YAP block 36* and MITF inh 9.
For CCc1ccc(C(=O)Nc2ccc(I)cn2)cc1 the results were GPR151 activ 0, FBW7 activator 0, TEAD-YAP block -55 and MITF inh -8.
`COc1ccc(C(=O)NC2=C(C#N)CCC2)cc1OC` gave GPR151 activ 1, FBW7 activator 0, TEAD-YAP block -2 and MITF inh 21.
Screening Fc1cc(-c2ccnc(Nc3ccc(N4CCOCC4)cc3)n2)cc(N2CCN(C3CC3)CC2)c1 returned GPR151 activ 0, FBW7 activator 0, TEAD-YAP block 48* and MITF inh 2.
Screening Cc1cc(C)cc(Cn2cc[n+](C)c2C)c1 returned GPR151 activ 0, FBW7 activator 0, TEAD-YAP block -3 and MITF inh -3.
COc1ccc(OC)c(Nc2cc(C)nc3ccc(OC)cc23)c1 was read as GPR151 activ 0, FBW7 activator 0, TEAD-YAP block 68* and MITF inh 1.
Screening CCn1c(=O)c(-c2ccccc2)c(O)c2ccccc21 returned GPR151 activ -2, FBW7 activator 0, TEAD-YAP block 0 and MITF inh 7.
Screening Cc1ccccc1-c1ccc(C(=O)N2CCN(C)CC2)c(NCc2cccnc2)n1 returned GPR151 activ -1, FBW7 activator 0, TEAD-YAP block 1 and MITF inh -1.
COc1ccc(OC)c(C2CNC(=O)C2)c1 (stereo not drawn) was read as GPR151 activ 0, FBW7 activator 0, TEAD-YAP block 2 and MITF inh 0.
For COc1cc(NC(=O)c2ccc3nc(Nc4ccccn4)sc3c2)cc(OC)c1OC the results were GPR151 activ -3, FBW7 activator 0, TEAD-YAP block 32* and MITF inh -3.
`CCOc1ccccc1NC(=O)C1CCCN(c2c(CC)c(C)nc3ncnn23)C1` (stereo not drawn) gave GPR151 activ 0, FBW7 activator 0, TEAD-YAP block -1 and MITF inh -11.
`COC(=O)c1ccc(-c2nc3cc(N)ccc3o2)cc1` gave GPR151 activ -6, FBW7 activator 0, TEAD-YAP block 72* and MITF inh -3.
`Cc1nn2c(N)c(-c3ccc(Cl)cc3)cnc2c1-c1ccccc1` gave GPR151 activ 0, FBW7 activator 1, TEAD-YAP block 4 and MITF inh 16.
`OC(COc1ccc(Cl)cc1)CN1C2=NCCN2c2ccccc21` (stereo not drawn) gave GPR151 activ -1, FBW7 activator 1, TEAD-YAP block 40* and MITF inh 11.
CCOc1cc(C(=O)Nc2ccccc2C(N)=O)cc(OCC)c1OCC was read as GPR151 activ 0, FBW7 activator 0, TEAD-YAP block 37* and MITF inh -6.
CCCNc1nc(Nc2cnccn2)nc2c1ncn2C(C)C was read as GPR151 activ 3, FBW7 activator 0, TEAD-YAP block 46* and MITF inh 5.
For COC(=O)c1cn(NC(=O)c2cc([N+](=O)[O-])ccc2F)c(=O)c2ccccc12 the results were GPR151 activ 0, FBW7 activator 0, TEAD-YAP block 87* and MITF inh -8.
Screening COCCN(Cc1cc2cc(C)ccc2n2nnnc12)C(=S)NC1CCCCC1 returned GPR151 activ 1, FBW7 activator 0, TEAD-YAP block 2 and MITF inh 11.
COC(=O)CCCN1C(=O)c2cccc3c(N4CCOCC4)ccc(c23)C1=O was read as GPR151 activ 0, FBW7 activator 0, TEAD-YAP block 53* and MITF inh -4.
`COc1cccc(C2=CC(c3ccccc3F)n3nnnc3N2)c1` (stereo not drawn) gave GPR151 activ 1, FBW7 activator 0, TEAD-YAP block 44* and MITF inh 15.
`O=C(NC1CCCCCC1)/C(=C/c1ccco1)n1nnnc1-c1ccccc1` gave GPR151 activ 1, FBW7 activator 0, TEAD-YAP block 34* and MITF inh 7.
For COc1cc(C(Nc2cc(C)ccn2)c2ccc3ccc(C)nc3c2O)cc(OC)c1OC (stereo not drawn) the results were GPR151 activ 1, FBW7 activator 0, TEAD-YAP block 68* and MITF inh 21.
For Cc1cc(NC(=O)c2ccccc2)ccc1O the results were GPR151 activ -5, FBW7 activator 0, TEAD-YAP block 73* and MITF inh 4.
For Cc1ncn(-c2ccc(Nc3nccc(-c4cc(F)cc(-c5cn[nH]c5C)c4)n3)cc2)n1 the results were GPR151 activ 2, FBW7 activator 0, TEAD-YAP block 37* and MITF inh 6.
Screening N[C@@H](Cc1ccccc1)c1nc2ccc(-c3ccncc3)cc2c(=O)[nH]1 returned GPR151 activ 0, FBW7 activator -1, TEAD-YAP block 61* and MITF inh 18.
`Cc1cc(NCc2cccc(C(F)(F)F)c2)nc(-c2ccc(N(C)C)cc2)n1` gave GPR151 activ 1, FBW7 activator 0, TEAD-YAP block -2 and MITF inh -4.
`CCOc1cc(/C=C(/C#N)C(=O)Nc2ccc(O)cc2)ccc1O` gave GPR151 activ 1, FBW7 activator 0, TEAD-YAP block 50* and MITF inh -12.
`Cc1cc(C)c(C2C(C#N)=C(N)Oc3n[nH]c(C)c32)cc1COc1ccc(F)cc1` (stereo not drawn) gave GPR151 activ 0, FBW7 activator 0, TEAD-YAP block 0 and MITF inh 6.
`N#C/C(=C\c1ccc(O)c(O)c1)C(=O)Nc1ccccc1` gave GPR151 activ -3, FBW7 activator 0, TEAD-YAP block -7 and MITF inh -11.
`O=C(N/N=C/c1ccccc1)c1cccc(O)c1` gave GPR151 activ -2, FBW7 activator 0, TEAD-YAP block 34* and MITF inh 13.
For COc1cc(N2C(=O)NC(=O)/C(=C\c3ccc(N(C)C)cc3)C2=O)cc(OC)c1OC the results were GPR151 activ 0, FBW7 activator 2.5*, TEAD-YAP block 2 and MITF inh 2.
